Test results: PubChem BioAssay (Tox21)
Results filed as inconclusive are left out. Calls of active or inactive are those of the source. Unless noted, calls follow the shape of the dose curve; as a rule, active = well fitted curve in the direction sought with a large enough effect in the repeat runs; inconclusive = weak or mixed curves; inactive = no such curve, though single readings can be large; an effect the other way counts as inactive or inconclusive.

Legend:
[1] = qHTS assay to identify small molecule agonists of the hypoxia (HIF-1) signaling pathway - cell viability counter screen (AID 1224844; calls by dose curve; also: nearly all actives have a fitted effect of over 50% in size)
Summary of the method: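 Cytotoxicity was measured in parallel with the HRE-driven beta-lactamase readout: after 17 hrs of compound exposure at 37C, HRE-bla ME-180 cells received CellTiter-Glo and luminescence was recorded 30 min later.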

[2] = qHTS assay to identify small molecule agonists of H2AX (AID 1224845; active = well fitted activation curve with a large enough effect in the signal ratio in the repeat runs, not every such curve was filed as active; the % refers to the signal ratio)
Summary of the method: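 Phospho-H2AX Ser139 measured by HTRF (ex 320 nm; em 665 and 620 nm) after 24 hr antibody incubation. Compounds, 15 concentrations, 0.76% DMSO, were applied to CHO-K1 cells for 3hr at 37C before lysis.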

[3] = qHTS assay to identify small molecule agonists of H2AX - cell viability counter screen (AID 1224847; calls by dose curve; also: top concentration of the series differs between compounds; nearly all actives have a fitted effect of over 30% in size)
Summary of the method: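 Compounds tested at 15 concentrations were incubated 3 hr at 37C with wild-type CHO-K1 cells; cellular ATP-based luminescence (CellTiter-Glo) indicated viability.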

[4] = qHTS assay to identify small molecule antagonists of the estrogen related receptor (ERR) signaling pathway from Tox21 library (AID 1224848); also: nearly all actives have a fitted effect of over 50% in size
Summary of the method: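 ERR cell line, 2,000 cells/well. 6 h settle, then compound (DMSO) added; 18 h at 37 C; ONE-Glo luminescence after 30 min RT.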

[5] = qHTS assay to identify small molecule agonists of the estrogen related receptor (ERR) signaling pathway from Tox21 library (AID 1224849; calls by dose curve; also: nearly all actives have a fitted effect of over 15% in size); conditions: ERR reporter cell line, ONE-Glo luciferase, 18 h; at 92.4 µM (top of the series) unless noted
Summary of the method: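 Cells carrying the ERR reporter were plated and allowed to settle for 6 h, exposed to library compounds for 18 h at 37 C, then lysed with ONE-Glo and luminescence measured.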

[6] = qHTS RealTime-Glo MT Cell Viability Assay in HepG2 cells - 24 hour (AID 1224867); also: nearly all actives have a fitted effect of over 50% in size
Summary of the method: (§1)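 Real-time, nonlytic viability: 600 HepG2 cells/well mixed with NanoLuc enzyme plus prosubstrate; 5 h settle, compound (DMSO) added by pintool; luminescence monitored over 40 h at 37 C.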

[7] = qHTS RealTime-Glo MT Cell Viability Assay in HEK293 cells - 32 hour (AID 1224868); also: top concentration of the series differs between compounds; nearly all actives have a fitted effect of over 50% in size
Summary of the method: (§2)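 Cells + reagent dispensed (600 cells/well, HEK293) → 5 h at 37 C/5% CO2 → 23 nL compound in DMSO pinned → 40 h at 37 C → luminescence read at 0, 8, 16, 24, 32, 40 h.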

[8] = A CellTox Green Cytotoxicity Assay to monitor cytotoxicity in HEK293 cells - 0 hour (AID 1224869); also: nearly all actives have a fitted effect of over 50% in size
Summary of the method: (§3)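 Cells (HEK293, 600/well) and dye reagent are dispensed together. After 5 h at 37 C, 23 nL compound is pinned in. Plates stay at 37 C for 40 h with fluorescence read at 0h, 8h, 16h, 24h, 32h and 40h.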

[9] = qHTS RealTime-Glo MT Cell Viability Assay in HepG2 cells - 40 hour (AID 1224870); also: nearly all actives have a fitted effect of over 50% in size
Summary of the method: (§4)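 Real-time viability: cells seeded at 600 per well together with NanoLuc and cell-permeant prosubstrate, compounds added after 5 h incubation. Luminescence tracked at 0, 8, 16, 24, 32 and 40 h of exposure.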

[10] = A CellTox Green Cytotoxicity Assay to monitor cytotoxicity in HEK293 cells - 40 hour (AID 1224871); also: nearly all actives have a fitted effect of over 45% in size
Summary of the method: as §3

[11] = qHTS RealTime-Glo MT Cell Viability Assay in HEK293 cells - 16 hour (AID 1224872)
Summary of the method: as §2

[12] = qHTS RealTime-Glo MT Cell Viability Assay in HepG2 cells - 8 hour (AID 1224873); also: nearly all actives have a fitted effect of over 55% in size
Summary of the method: as §4

[13] = qHTS RealTime-Glo MT Cell Viability Assay in HEK293 cells - 40 hour (AID 1224874); conditions: RealTime-Glo luminescence; max response: hits give low values; also: nearly all actives have a fitted effect of over 50% in size
Summary of the method: (§5)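 Real-time viability in HEK293: signal arises when living cells convert a prosubstrate for NanoLuc in the medium, so luminescence tracks viable cell number. Compound (23 nL, DMSO) added 5 h post-seeding; kinetic reads at 0–40 h, 37 C.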

[14] = A CellTox Green Cytotoxicity Assay to monitor cytotoxicity in HEK293 cells - 24 hour (AID 1224875); also: nearly all actives have a fitted effect of over 45% in size
Summary of the method: as §3

[15] = A CellTox Green Cytotoxicity Assay to monitor cytotoxicity in HepG2 cells - 16 hour (AID 1224876); also: nearly all actives have a fitted effect of over 45% in size
Summary of the method: (§6)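 Cells and non-lytic dye reagent are dispensed together (600 HepG2 cells/well) and incubated 5 h before DMSO compound transfer. Kinetic fluorescence is then recorded in the same wells during 40 h at 37 C.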

[16] = qHTS RealTime-Glo MT Cell Viability Assay in HepG2 cells - 32 hour (AID 1224877); also: nearly all actives have a fitted effect of over 55% in size
Summary of the method: as §1

[17] = A CellTox Green Cytotoxicity Assay to monitor cytotoxicity in HepG2 cells - 24 hour (AID 1224878); also: nearly all actives have a fitted effect of over 45% in size
Summary of the method: as §6

[18] = A CellTox Green Cytotoxicity Assay to monitor cytotoxicity in HepG2 cells - 40 hour (AID 1224879); also: nearly all actives have a fitted effect of over 40% in size
Summary of the method: as §6

[19] = qHTS RealTime-Glo MT Cell Viability Assay in HEK293 cells - 0 hour (AID 1224880)
Summary of the method: as §5

[20] = qHTS assay to identify small molecule agonists of the hypoxia (HIF-1) signaling pathway (AID 1224846; active = well fitted activation curve with a large enough effect in the signal ratio in the repeat runs, not every such curve was filed as active; the % refers to the signal ratio)
Summary of the method: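 Compounds from the Tox21 10K library, dissolved in DMSO, are tested for induction of a hypoxia response element–controlled beta-lactamase reporter in ME-180 cells. Exposure lasts 17 hrs at 37C after a 5 hr settling period, followed by CCF4-AM FRET substrate.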
% is scaled to controls: 0 for no effect and ±100 for the full control effect.

Cc1cc(Cl)c(C)cc1Cl
inactive: outcome [1] | outcome [2] | Potency [3] | Potency [4] | activity change, positive = activation [5] -5.35% | outcome [6] | Potency [7] | outcome [8] | outcome [9] | Potency [10] | Potency [11] | outcome [12] | max response [13] 6.26% | outcome [14] | outcome [15] | outcome [16] | outcome [17] | Potency [18] | Potency [19]

OC[C@H](Cc1cccc(O)c1)[C@H](CO)Cc1cccc(O)c1
inactive: outcome [1] | outcome [2] | outcome [20] | activity change, positive = activation [5] -21.1% | outcome [6] | Potency [7] | outcome [8] | outcome [9] | Potency [10] | Potency [11] | outcome [12] | max response [13] -10.5% | outcome [14] | outcome [15] | outcome [16] | outcome [17] | Potency [18] | Potency [19]

CC(=O)c1ccc2c(c1)Cc1ccccc1-2
inactive: outcome [1] | outcome [2] | outcome [20] | outcome [6] | Potency [7] | outcome [8] | outcome [9] | Potency [10] | Potency [11] | outcome [12] | max response [13] -0.213% | outcome [14] | outcome [15] | outcome [16] | Potency [18] | Potency [19]

C[C@@H](O)[C@H]1C(=O)N2C(C(=O)O)=C(SCCN=CN)C[C@H]12
inactive: outcome [1] | outcome [2] | Potency [3] | Potency [4] | activity change, positive = activation [5] 5.47% [at 42.5 µM] | outcome [6] | Potency [7] | outcome [8] | outcome [9] | Potency [10] | Potency [11] | max response [13] 2.62% | outcome [15] | outcome [16] | outcome [17] | Potency [18] | Potency [19]

Nc1nnc(-c2cccc(Cl)c2Cl)c(N)n1
inactive: outcome [1] | outcome [2] | Potency [3] | outcome [8] | Potency [10] | outcome [14] | outcome [15] | outcome [17] | Potency [18]

O=P(O)(O)OP(=O)(O)O
inactive: outcome [1] | outcome [2] | Potency [3] | outcome [6] | Potency [7] | outcome [8] | outcome [9] | Potency [10] | Potency [11] | outcome [12] | max response [13] 2.82% | outcome [14] | outcome [15] | outcome [16] | outcome [17] | Potency [18] | Potency [19]

CC(C)NCC(O)COc1cccc2[nH]ccc12 (configuration not stated)
inactive: outcome [1] | outcome [2] | Potency [3] | outcome [6] | Potency [7] | outcome [8] | outcome [9] | Potency [10] | Potency [11] | max response [13] -0.192% | outcome [14] | outcome [15] | outcome [16] | outcome [17] | Potency [18]

NCCN1CCOCC1
inactive: outcome [1] | outcome [2] | Potency [3] | outcome [6] | Potency [7] | outcome [8] | outcome [9] | Potency [10] | Potency [11] | outcome [12] | max response [13] 1.04% | outcome [14] | outcome [15] | outcome [16] | outcome [17] | Potency [18] | Potency [19]

CC(C)=CCOC(=O)c1ccccc1
inactive: outcome [1] | outcome [2] | Potency [3] | Potency [4] | activity change, positive = activation [5] 2.82% | outcome [6] | Potency [7] | outcome [8] | outcome [9] | Potency [11] | outcome [12] | max response [13] -0.369% | outcome [16] | Potency [19]

Cc1cc(C(C)(C)C)c(O)c(C)c1CC1=NCCN1
inactive: outcome [1] | outcome [2] | Potency [3] | outcome [6] | Potency [7] | outcome [8] | outcome [9] | Potency [10] | Potency [11] | outcome [12] | max response [13] 0.324% | outcome [14] | outcome [15] | outcome [16] | outcome [17] | Potency [18] | Potency [19]

OCCCCC(O)CO (configuration not stated)
inactive: outcome [1] | outcome [2] | Potency [4] | activity change, positive = activation [5] -0.533% | outcome [6] | Potency [7] | outcome [8] | outcome [9] | Potency [10] | Potency [11] | outcome [12] | max response [13] 5.78% | outcome [14] | outcome [15] | outcome [16] | outcome [17] | Potency [18] | Potency [19]
